Measurements: PubChem BioAssay (EPA / NIEHS)
Inconclusive results are not listed. Activity calls are given as the source filed them. Rule for the calls, unless noted: active = hit-call score of the fitted dose curve at least 0.9, where 1 is the maximum; inconclusive = response in the unintended direction; inactive = score below 0.9. *1 amine or outer side, *2 acyl side, *3 side chain or, on linkers, in order; H or OH if unused. Where a SMILES comes first, the peptide text is derived from it. Bridges are numbered along the chain shown (N, C = ends). [ ]: non-standard residue; d: D form. The star is where a group is joined. X3 = NC1=N[C@@H]([C@H](N[*:1])C(=O)[*:2])C[C@H](O)N1; ΔAla(Z-3-ureido) = NC(=O)N/C=C(\N)C(=O)O; β3hOrn = NCCC[C@H](N)CC(=O)*; Dap = NC[C@H](N)C(=O)O

Legend:
[1] = TOX21_p53_BLA_p2_viability: Viability Assessment in the Tox21 HCT-116 p53 Agonism Beta-lactamase Assay, Phase 2 (AID 2283591);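 note: compound exposure lasted 16 h at 37 °C; actives lower the ATP signal meaning cytotoxicity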
Method in brief: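 HCT116 p53-bla cells, 4000/well, dosed after 5 h plating (217-fold dilution of DMSO stocks) and incubated 16 h at 37C. Viability taken as cellular ATP by CellTiter-Glo luminescence after 30 min RT; signal loss marks cytotoxicity.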

[2] = target: Cellular tumor antigen p53 (Homo sapiens) (UniProt P04637); assay: TOX21_p53_BLA_p2_ratio: Tox21 HCT-116 p53 Agonism Beta-lactamase Assay, Ratio, Phase 2 (AID 2283592)
Method in brief: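 DMSO-normalized, positive-direction endpoint derived from the 460 nm/530 nm FRET ratio in HCT116 p53 beta-lactamase reporter cells exposed 16 h at 37C and loaded with CCF4-AM for 2 h.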

[3] = TOX21_p53_BLA_p4_viability: Viability Assessment in the Tox21 HCT-116 p53 Agonism Beta-lactamase Assay, Phase 4 (AID 2283597);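 note: hits lower the luminescence signal meaning cytotoxicity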
Method in brief: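 In this multiplexed secondary endpoint, HCT116 cells (4000 per well, compound at 5 h, 16 h treatment) received CellTiter-Glo after the beta-lactamase read. Luminescence after 30 min RT reflects ATP, and falling signal marks cytotoxicity.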

[4] = TOX21_p53_BLA_p5_viability: Viability Assessment in the Tox21 HCT-116 p53 Agonism Beta-lactamase Assay, Phase 5 (AID 2283600)
Method in brief: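 Here cell health was gauged by ATP levels in wells holding 4000 cells, each treated 16 h with DMSO-delivered compounds at 217-fold dilution; reduced luminescence marked toxicity.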

[5] = target: Thyroid hormone receptor alpha (Rattus norvegicus) + Thyroid hormone receptor beta (Rattus norvegicus) (UniProt P18113+P63059); assay: TOX21_TR_LUC_GH3_Antagonist_Followup: Tox21 GH3 Thyroid Hormone Receptor Antagonism Luciferase Follow-Up Assay (AID 2283942)
Method in brief: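 Luminescence read-out (ONE-Glo, 30 min at room temperature) in GH3 reporter cells challenged with 1.0 nM T3 final. Compounds ran at 92 uM to 5nM over 15 concentrations for 24 h; DMSO served as negative control and baseline.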

THRB (gene 7068) = THRB (gene 7068) (UniProt P10828); assay: TOX21_TRB_BLA_Antagonist_Followup_ratio: Tox21 Thyroid Hormone Receptor beta Antagonism Beta-lactamase (BLA) Follow-Up Assay, Ratio (AID 2283958)
Method in brief: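 Cells were plated and allowed to attach for 5 h, then dosed with compounds in DMSO at 11 concentrations for 18 h at 37C. Beta-lactamase reporter activity was measured via CCF4-AM FRET as the 460:530 nm ratio.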

[6] = target: Retinoic acid receptor RXR-alpha (Homo sapiens) (UniProt P19793); assay: TOX21_TR_RXR_BLA_Antagonist_Followup_ratio: Tox21 Thyroid Hormone Receptor beta Retinoid X Receptor alpha (RXRa) Antagonism Beta-lactamase (BLA) Follow-Up Assay, Ratio (AID 2283972)
Method in brief: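 Compounds were tested in triplicate at 11 concentrations on RXRa-bla HEK293T cells for 16 h. Substrate cleavage ratio, normalized to DMSO, gave the endpoint.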

[7] = target: Cellular tumor antigen p53 (Homo sapiens) (UniProt P04637); assay: TOX21_p53_BLA_p5_ratio: Tox21 HCT-116 p53 Agonism Beta-lactamase Assay, Ratio, Phase 5 (AID 2283599)
Method in brief: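 HCT-116 p53-bla cells (4000/well) plated 5 h, dosed with compound (217-fold DMSO dilution) for 16 h at 37 C; CCF4-AM substrate 2 h at room temperature. Activity is the 460/530 nm emission ratio (405 nm excitation), fitted in gain-of-signal direction versus DMSO.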

[8] = target: Cellular tumor antigen p53 (Homo sapiens) (UniProt P04637); assay: TOX21_p53_BLA_p4_ratio: Tox21 HCT-116 p53 Agonism Beta-lactamase Assay, Ratio, Phase 4 (AID 2283601)
Method in brief: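 HCT-116 p53 beta-lactamase reporter cells (4000/well) preincubated 5 h, then compound (217-fold dilution of DMSO stock) for 16 h at 37C. CCF4-AM substrate added 2 h at room temperature; 460/530 nm emission ratio fitted upward versus DMSO.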

PGR (gene 5241) [9] = target: PGR (gene 5241) (UniProt P06401); assay: TOX21_PR_BLA_Followup_Agonist_ratio: Tox21 HEK293 Progesterone Receptor (PR) Agonism Beta-lactamase Follow-Up Assay, Ratio (AID 2283933)
Method in brief: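 Cells were seeded and held 6 hr before compound addition, exposed for 16 hr at 37C, then given FRET substrate for 2 hr at room temperature. Agonism was scored from the blue/green substrate cleavage ratio against DMSO controls.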

PGR (gene 5241) [10] = target: PGR (gene 5241) (UniProt P06401); assay: TOX21_PR_BLA_Followup_Antagonist_ratio: Tox21 HEK293 Progesterone Receptor (PR) Antagonism Beta-lactamase Follow-Up Assay, Ratio (AID 2283934);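 note: PR-UAS-bla HEK293T cells stimulated with 1 nM R5020 agonist for 16 hr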
Method in brief: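 Cells are plated, rested 6 hr, then dosed with test compound in DMSO and challenged with 1 nM promegestone. After 16 hr incubation, substrate loading for 2 h at room temperature precedes fluorescence reading; viability is measured in the same wells.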

[11] = TOX21_PR_BLA_Followup_Agonist_viability: Viability Assessment in the Tox21 HEK293 Progesterone Receptor (PR) Agonism Beta-lactamase Follow-Up Assay (AID 2283935);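 note: signal loss means lower viability so actives are cytotoxic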
Method in brief: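 Cells were plated in medium with 2% charcoal-stripped FBS and rested 6 hr. Compounds in DMSO were then added for 16 hr at 37C, followed by the FRET substrate step and CellTiter-Glo luminescence after 30 min.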

[12] = TOX21_PR_BLA_Followup_Antagonist_viability: Viability Assessment in the Tox21 HEK293 Progesterone Receptor (PR) Antagonism Beta-lactamase Follow-Up Assay (AID 2283936);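 note: cells exposed to compound with R5020 agonist for 16 h; hits lower the luminescence signal meaning cytotoxicity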
Method in brief: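 PR-UAS-bla HEK293T cells in medium with 2% charcoal-stripped FBS were treated with compounds plus R5020 for 16 hr at 37C. After the beta-lactamase read, CellTiter-Glo was added to the same wells and luminescence read after 30 min at room temperature.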

PGR (gene 5241) [13] = target: PGR (gene 5241) (UniProt P06401); assay: TOX21_PR_LUC_Followup_Agonist: Tox21 HEK293 Progesterone Receptor (PR) Agonism Luciferase Follow-Up Assay (AID 2283937; active = hit-call score of the fitted dose curve at least 0.9, where 1 is the maximum; inactive = score below 0.9)
Method in brief: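 Seed HEK293-PR-A-luc cells, wait 5 h, add compounds in DMSO, incubate 16 h at 37C, add ONE-Glo, read luminescence after 30 min. Activity is increase over DMSO controls; run with a viability counter-screen.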

[14] = TOX21_PR_LUC_Followup_Antagonist_viability: Viability Assessment in the Tox21 HEK293 Progesterone Receptor (PR) Antagonism Luciferase Follow-Up Assay (AID 2283940)
Method in brief: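 HEK293-PR-A-luc, 3,000 cells/well; 5 h at 37C/0% CO2; compound pin transfer; 16 h incubation; CellTiter-Glo ATP luminescence, signal loss = cytotoxicity.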

[15] = TOX21_PR_LUC_Followup_Agonist_viability: Viability Assessment in the Tox21 HEK293 Progesterone Receptor (PR) Agonism Luciferase Follow-Up Assay (AID 2283941);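 note: loss of signal means cytotoxicity so actives lower viability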
Method in brief: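 Multiplexed viability endpoint of the PR agonist luciferase follow-up: HEK293-PR-A-luc cells treated 16 h at 37C, with viability scored as decrease in CellTiter-Glo ATP signal.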

Measured: AC50

Sequence of PGR (gene 5241) (P06401 whole entry, looked up): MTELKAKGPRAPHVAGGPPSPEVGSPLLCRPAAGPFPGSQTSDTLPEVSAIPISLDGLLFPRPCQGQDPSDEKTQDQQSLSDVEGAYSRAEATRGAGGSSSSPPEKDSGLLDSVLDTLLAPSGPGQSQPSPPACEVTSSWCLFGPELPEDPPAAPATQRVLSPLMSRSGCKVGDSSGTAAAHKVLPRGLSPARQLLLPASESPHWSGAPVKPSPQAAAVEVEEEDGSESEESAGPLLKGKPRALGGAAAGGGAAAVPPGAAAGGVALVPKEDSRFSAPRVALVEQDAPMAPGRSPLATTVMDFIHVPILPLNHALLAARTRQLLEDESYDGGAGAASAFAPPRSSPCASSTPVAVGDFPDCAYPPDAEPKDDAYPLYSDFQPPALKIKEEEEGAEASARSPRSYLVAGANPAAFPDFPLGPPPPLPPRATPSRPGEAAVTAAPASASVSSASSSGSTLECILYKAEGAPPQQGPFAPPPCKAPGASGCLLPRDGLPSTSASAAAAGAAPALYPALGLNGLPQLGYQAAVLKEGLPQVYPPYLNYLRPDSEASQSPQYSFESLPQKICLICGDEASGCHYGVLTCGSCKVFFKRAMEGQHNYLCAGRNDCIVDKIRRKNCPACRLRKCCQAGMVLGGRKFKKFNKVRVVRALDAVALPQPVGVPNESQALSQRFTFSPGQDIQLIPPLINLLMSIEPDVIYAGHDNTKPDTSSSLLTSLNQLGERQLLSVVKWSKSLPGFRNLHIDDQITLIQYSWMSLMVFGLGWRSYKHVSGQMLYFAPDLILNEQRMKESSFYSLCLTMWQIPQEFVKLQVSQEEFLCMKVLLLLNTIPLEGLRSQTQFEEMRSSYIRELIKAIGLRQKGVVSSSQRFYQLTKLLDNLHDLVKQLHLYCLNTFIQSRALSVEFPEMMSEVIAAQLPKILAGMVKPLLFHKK
Sequence of Cellular tumor antigen p53 (Homo sapiens) (P04637 whole entry, looked up): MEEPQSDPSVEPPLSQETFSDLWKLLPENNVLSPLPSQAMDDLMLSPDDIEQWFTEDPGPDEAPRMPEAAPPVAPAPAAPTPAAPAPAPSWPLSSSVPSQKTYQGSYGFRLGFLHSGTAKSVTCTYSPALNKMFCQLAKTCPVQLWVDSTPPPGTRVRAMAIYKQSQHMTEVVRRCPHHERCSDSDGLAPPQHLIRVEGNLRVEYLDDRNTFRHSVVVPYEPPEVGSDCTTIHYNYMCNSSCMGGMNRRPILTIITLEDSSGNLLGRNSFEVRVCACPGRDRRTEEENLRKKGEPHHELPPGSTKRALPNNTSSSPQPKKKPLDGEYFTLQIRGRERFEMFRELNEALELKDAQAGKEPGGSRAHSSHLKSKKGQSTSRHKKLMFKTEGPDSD
Sequence of THRB (gene 7068) (P10828 whole entry, looked up): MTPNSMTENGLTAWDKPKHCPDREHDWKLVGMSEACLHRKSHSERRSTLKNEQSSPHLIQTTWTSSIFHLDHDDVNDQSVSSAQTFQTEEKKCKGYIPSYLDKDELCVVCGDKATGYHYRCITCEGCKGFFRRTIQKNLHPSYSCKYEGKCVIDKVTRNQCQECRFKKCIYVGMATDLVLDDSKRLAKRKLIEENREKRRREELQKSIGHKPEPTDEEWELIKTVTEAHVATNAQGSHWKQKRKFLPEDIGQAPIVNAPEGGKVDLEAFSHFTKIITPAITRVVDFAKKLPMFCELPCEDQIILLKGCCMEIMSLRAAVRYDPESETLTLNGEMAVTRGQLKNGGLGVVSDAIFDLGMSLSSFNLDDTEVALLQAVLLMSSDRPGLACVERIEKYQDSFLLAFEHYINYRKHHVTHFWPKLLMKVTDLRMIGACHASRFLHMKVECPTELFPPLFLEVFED
Sequence of Retinoic acid receptor RXR-alpha (Homo sapiens) (P19793 whole entry, looked up): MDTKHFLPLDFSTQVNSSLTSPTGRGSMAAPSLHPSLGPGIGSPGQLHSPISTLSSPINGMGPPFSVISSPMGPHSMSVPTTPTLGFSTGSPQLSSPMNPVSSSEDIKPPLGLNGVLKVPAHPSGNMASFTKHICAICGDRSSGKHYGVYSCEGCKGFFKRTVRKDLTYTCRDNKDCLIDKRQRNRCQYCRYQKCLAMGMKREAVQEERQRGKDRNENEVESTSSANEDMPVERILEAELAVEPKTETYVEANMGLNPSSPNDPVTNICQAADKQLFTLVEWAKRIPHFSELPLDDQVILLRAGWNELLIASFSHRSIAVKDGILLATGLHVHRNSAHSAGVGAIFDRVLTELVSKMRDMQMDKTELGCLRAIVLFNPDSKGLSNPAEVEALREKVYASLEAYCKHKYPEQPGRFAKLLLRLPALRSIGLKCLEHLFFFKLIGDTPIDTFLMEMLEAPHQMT

COc1ccc(/C=C/C(=O)Nc2ccccc2C(=O)O)cc1OC
active: [5] 2700 nM
inactive: [1] | [2] | [3] | [4] | THRB (gene 7068) | [6]

CC(=O)SC[C@@H](C)C(=O)N1CCC[C@H]1C(=O)N[C@@H](Cc1ccccc1)C(=O)O
inactive: [1] | [2] | [7] | [4]

C=CCCCCCCCCCCCCCCCC
inactive: [1] | [2] | [3] | [8]

Cc1cc(C(=O)NCCc2ccc(S(=O)(=O)NC(=O)NN3CCCCCC3)cc2)no1
inactive: [1] | [2] | [3] | [8]

C[C@@H]1C\C=C/C=C/C=C/C=C/[C@H](O[C@@H]2O[C@H](C)[C@@H](O)[C@H](N)[C@@H]2O)C[C@@H]2O[C@](O)(C[C@@H](O)C[C@@H]3O[C@@H]3/C=C\C(=O)O1)C[C@H](O)[C@H]2C(=O)O
inactive: [1] | [2] | [7]

COc1nc(N)nc2nc[nH]c12
inactive: [1] | [2] | [3] | [4]

CCOc1cc(OCC)c(C(=O)CCC(=O)O)cc1OCC
inactive: [1] | [2] | [3] | [4] | [8]

CC1(N)CCC(C(C)(C)N)CC1 (configuration not stated)
inactive: [1] | [2] | [7] | [4]

Nc1ccn(C[C@@H](CO)OCP(=O)(O)O)c(=O)n1
inactive: [1] | [2] | [7] | [4]

C=C1c2c(Cl)ccc(O)c2C(O)=C2C(=O)[C@]3(O)C(O)=C(C(N)=O)C(=O)[C@@H](N(C)C)[C@@H]3[C@@H](O)[C@H]12
inactive: [1] | [2] | [3] | [4]

Cc1c(Cn2ccnc2)c2ccccc2n1CCC(=O)O
inactive: [1] | [2] | [7] | [4] | [8]

OC[C@@H](O)C(O)[C@@H](O)CO (some centres not stated)
inactive: [1] | [2] | [7] | [4]

NC(=S)NC(N)=S
inactive: [1] | [2] | [3] | [4] | [8]

CCCN(CCC)CCc1cccc2c1CC(=O)N2
inactive: [1] | [2] | [7] | [4]

NCCC[C@H](N)CC(=O)N[C@H]1CNC(=O)[C@H]([C@H]2C[C@H](O)NC(N)=N2)NC(=O)/C(=C/NC(N)=O)NC(=O)[C@H](CO)NC(=O)[C@H](CO)NC1=O (β3hOrn-[Dap]SS[ΔAla(Z-3-ureido)][X3]; lactam 1-C)
inactive: [1] | [2] | [3] | [8]

CC(=O)OCC(=O)[C@@]1(O)CC[C@H]2[C@@H]3CCC4=CC(=O)C=C[C@]4(C)[C@@]3(F)[C@@H](O)C[C@@]21C
active: PGR (gene 5241) [9] 16900 nM | PGR (gene 5241) [13] 123 nM
not listed: [5] | THRB (gene 7068) | [6] | [7]
inactive: all other assays above
